TRHR PAM = TRH receptor (human) allosteric enhancement; P34981; TRHR cells, fluo-8 calcium fluorescence, EC20 TRH enhancement; enhancement, % at 2 µM; 0.66% of 360,000 active; AID 493056; in the data active = enhancement above about 30%; note: 0% is about no effect
Target sequence (P34981 whole entry, looked up): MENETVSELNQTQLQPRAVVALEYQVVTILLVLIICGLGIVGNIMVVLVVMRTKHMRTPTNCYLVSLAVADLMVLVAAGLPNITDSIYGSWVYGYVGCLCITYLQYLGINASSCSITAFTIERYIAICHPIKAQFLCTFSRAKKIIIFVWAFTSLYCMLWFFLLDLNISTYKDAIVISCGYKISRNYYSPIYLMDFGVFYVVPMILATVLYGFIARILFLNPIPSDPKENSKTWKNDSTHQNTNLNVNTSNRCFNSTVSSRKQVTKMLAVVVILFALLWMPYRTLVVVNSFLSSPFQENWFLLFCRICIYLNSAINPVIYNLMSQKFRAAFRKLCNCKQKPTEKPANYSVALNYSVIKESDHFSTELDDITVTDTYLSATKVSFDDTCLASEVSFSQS
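Enhancer read-out: after compound pinning and an initial kinetic agonist-mode read, an EC20 of TRH (10 nM final) was injected and fluo-8 calcium signal (Ex 480/Em 530) followed at 1 s/cycle for 100 cycles in TRHR-expressing cells.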
D1 ag = human D1 receptor agonism. AID 504660. P21728. activation, % at 2 µM. HEK293 T-REx D1 cells, calcium flux, agonist mode. 1% of 360,000 active; note: 0% is about no effect
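Inducible HEK293 T-REx D1 cells, force-coupled to calcium signalling, were plated at 4000 cells/well with tetracycline and held overnight at 30 C. After no-wash calcium dye loading, compound-evoked calcium rise over 180 s flagged agonists.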
D1 antagonist = human D1 dopamine receptor antagonism | HEK293 TREx D1 cells, calcium flux, dopamine EC80; active compounds read low | 3.2% of 360,000 active | activity change, negative = inhibition, % at 10 µM | AID 504652; in the data active = activity change below about -30%; note: % is set by controls: 0 for no effect and ±100 for the full control effect
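Antagonism measured as reduced calcium response to an EC80 dopamine addition following 180 s compound pre-read; cells were inducible HEK293 Trex D1 plated overnight at 30 C, read kinetically at 1 cycle/sec.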
TRHR agonist = agonists of human TRH receptor; activation, % at 2 µM; P34981; 0.18% of 360,000 active; TRHR cells, calcium flux fluo-8, FDSS agonist mode; note: 0% is about no effect
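Fluo-8-loaded TRHR cells; 10 s baseline, compound added, kinetic Ca2+ fluorescence read 1/s, agonist mode.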
D1 potentiator = human D1 dopamine receptor positive modulation | potentiation, % at 10 µM | 0.036% of 360,000 active | P21728 | HEK293 TREx D1 cells, calcium flux, dopamine EC20 potentiation; in the data active = potentiation above about 30%; note: 0% is about no effect
Starred values were filed as active, the others as inactive; ! = not confirmed by another sample. The list is not random: actives were taken first. Their share in the collection is about 4.7%. Cut-off read from the data, not from the text of the source, unless noted: active = activation above about 30%; inactive = the rest.

`CC1(CC(=O)N/N=C/c2ccc(-c3cccc(C(F)(F)F)c3)o2)OCCO1` gave TRHR PAM 4, D1 ag 3, D1 antagonist -37*, TRHR agonist -1 and D1 potentiator -7.
`Cc1ccc2c(c1)sc1nc(=O)n(-c3ccc(Cl)c(Cl)c3)c(=O)n12` gave TRHR PAM 2, D1 ag 1, D1 antagonist -39*!, TRHR agonist 0 and D1 potentiator 1.
For COc1ccc(CCNc2ncnc3c2cnn3-c2cccc(Cl)c2)cc1 the results were TRHR PAM 3, D1 ag 3, D1 antagonist -16, TRHR agonist 1 and D1 potentiator -4.
`O=c1oc2ccccc2cc1-c1nc2ccccc2o1` gave TRHR PAM 8, D1 ag 1, D1 antagonist -4, TRHR agonist -1 and D1 potentiator -10.
`CC(=O)N1c2ccc(S(=O)(=O)NCCC(=O)N3CCC(C)CC3)cc2CC1C` (stereo unspecified) gave TRHR PAM 32*, D1 ag 3, D1 antagonist 11, TRHR agonist 0 and D1 potentiator -6.
CCOc1ccccc1CN1CCCC(C(=O)Nc2cccc(-n3cccn3)c2)C1 (stereo unspecified) was read as TRHR PAM 4, D1 ag 49*, D1 antagonist -64*, TRHR agonist 0 and D1 potentiator -12.
Screening COc1ccccc1OCCCCn1c(C2CC(=O)N(c3ccccc3Cl)C2)nc2ccccc21 (stereo unspecified) returned TRHR PAM -8, D1 ag 37*, D1 antagonist 3, TRHR agonist 1 and D1 potentiator -2.
`CN(C)S(=O)(=O)c1cccc(NC(=O)COC(=O)COc2ccc(Br)cc2)c1` gave TRHR PAM -2, D1 ag 7, D1 antagonist -13, TRHR agonist 0 and D1 potentiator -7.
CCCCn1cc(S(=O)(=O)c2cccc(C)c2)c(=O)c2cc(F)c(N3CCOCC3)cc21 was read as TRHR PAM 0, D1 ag 0, D1 antagonist 10, TRHR agonist 0 and D1 potentiator -2.
For COc1cccc(NC(=O)c2ccc3c(=O)n4nc(Nc5ccccc5OC)sc4nc3c2)c1 the results were TRHR PAM 7, D1 ag 3, D1 antagonist -6, TRHR agonist 1 and D1 potentiator -2.
CC[N+]1=C(C)C(C)(C)c2cc(C)ccc21 was read as TRHR PAM -2, D1 ag 17, D1 antagonist -34*, TRHR agonist 14 and D1 potentiator -7.
For CN1CCN(S(=O)(=O)c2cccc(S(=O)(=O)c3ccc(Cl)c(Cl)c3)c2)CC1 the results were TRHR PAM -14, D1 ag 7, D1 antagonist -53*, TRHR agonist 0 and D1 potentiator -5.
For COc1cc(C(=O)Nc2cccc(NC(=O)c3ccccc3)c2)cc(OC)c1OC the results were TRHR PAM -2, D1 ag 1, D1 antagonist -2, TRHR agonist -1 and D1 potentiator -3.
`Cn1c(SCC(=O)Nc2ccccc2F)nc2c([nH]c3ccccc32)c1=O` gave TRHR PAM -7, D1 ag 0, D1 antagonist 3, TRHR agonist 0 and D1 potentiator -3.
`COc1ccc(NC(=O)CSc2nc3ccccc3nc2N2CCCC2)cc1Cl` gave TRHR PAM -9, D1 ag 4, D1 antagonist 13, TRHR agonist 0 and D1 potentiator -6.
For CSc1ccccc1OCc1cc(C(=O)N2CCC(Oc3cccnc3)CC2)no1 the results were TRHR PAM -10, D1 ag 19, D1 antagonist -46*, TRHR agonist -1 and D1 potentiator -3.
For CN(C(=O)CSC(=O)c1ccccc1)c1ccccc1 the results were TRHR PAM 6, D1 ag 1, D1 antagonist 1, TRHR agonist 0 and D1 potentiator -6.
Screening O=C(NC1CCCC1)C(c1ccsc1)N(C(=O)Cc1cccs1)c1cccc(F)c1 (stereo unspecified) returned TRHR PAM -1, D1 ag 5, D1 antagonist -32*, TRHR agonist 0 and D1 potentiator -9.
`COc1cc(NC(=O)C(C)Oc2ccccc2)ccc1NC(=O)COc1ccccc1` (stereo unspecified) gave TRHR PAM -2, D1 ag 4, D1 antagonist -29, TRHR agonist 0 and D1 potentiator -8.
Screening Cc1ccc(SCCNS(=O)(=O)c2ccc3c(c2)OCCO3)cc1 returned TRHR PAM -2, D1 ag 10, D1 antagonist -33*, TRHR agonist 0 and D1 potentiator -8.
`COC(=O)c1ccc(CN2CCCC(C(=O)c3ccccc3OC)C2)cc1` (stereo unspecified) gave TRHR PAM -12, D1 ag 8, D1 antagonist 1, TRHR agonist -1 and D1 potentiator -3.
For COc1cccc(CNC(=O)C(=O)NCC(c2cccs2)S(=O)(=O)c2cccs2)c1 (stereo unspecified) the results were TRHR PAM 0, D1 ag 6, TRHR agonist 0 and D1 potentiator -3.
Screening COC(=O)c1ccc(OC)c(CN2CCCN(Cc3ccc(C)cc3)S2(=O)=O)c1 returned TRHR PAM 3, D1 ag 5, D1 antagonist -34*, TRHR agonist 1 and D1 potentiator -3.
CC(=O)c1ccc(NC2=NS(=O)(=O)c3ccccc32)cc1 was read as TRHR PAM 0, D1 ag 1, D1 antagonist -8, TRHR agonist 0 and D1 potentiator -1.
For COC(=O)c1ccc(NC(=O)Cc2ccc(F)cc2)cc1 the results were TRHR PAM -9, D1 ag 0, D1 antagonist -30*, TRHR agonist 1 and D1 potentiator -4.
For CCOC(=O)C1=C(C)NC2=C(C(=O)CCC2)C1c1ccc(O)c(OCC)c1 (stereo unspecified) the results were TRHR PAM 34*, D1 ag 1, D1 antagonist 1, TRHR agonist 0 and D1 potentiator 0.
For CC(C)(C)NC(=O)CCN(/N=C/c1ccccc1)C1=NS(=O)(=O)c2ccccc21 the results were TRHR PAM -2, D1 ag 2, D1 antagonist -4, TRHR agonist -1 and D1 potentiator 16.
Cc1ccc(C)c(NC(=O)CN(C)C(=O)c2ccc(-c3cccc(C(F)(F)F)c3)o2)c1 was read as TRHR PAM 37*, D1 ag 5, D1 antagonist 19, TRHR agonist 0 and D1 potentiator -5.
`COc1cc(C2CC(=O)Nc3c2c(=O)[nH]c2nc4ccccc4n32)ccc1O` (stereo unspecified) gave TRHR PAM 0, D1 ag 0, D1 antagonist -49*, TRHR agonist -2 and D1 potentiator -4.

Screening results from PubChem BioAssay.
